# Measured values taken from paper PMC7862700, “An all-to-all approach to the identification of sequence-specific readers for epigenetic DNA modifications on cytosine”.
# Tests used:
# Test in all cases: DAPPL (digital affinity profiling via proximity ligation, sequencing); 10 mM Tris-HCl pH 7.5, 50 mM NaCl, 1 mM DTT, 4% glycerol, room temperature, 30 min; GST-TFs on glutathione beads, 16-mer random dsDNA library, 0.1% formaldehyde crosslink after washing; high values mean tight binding
# [1] = biological target: T1, FLI1 (Homo sapiens, UniProt Q01543 1-452); conditions: protein: recombinant; tags: N-terminal GST; dsDNA, one strand shown
# T1 sequence: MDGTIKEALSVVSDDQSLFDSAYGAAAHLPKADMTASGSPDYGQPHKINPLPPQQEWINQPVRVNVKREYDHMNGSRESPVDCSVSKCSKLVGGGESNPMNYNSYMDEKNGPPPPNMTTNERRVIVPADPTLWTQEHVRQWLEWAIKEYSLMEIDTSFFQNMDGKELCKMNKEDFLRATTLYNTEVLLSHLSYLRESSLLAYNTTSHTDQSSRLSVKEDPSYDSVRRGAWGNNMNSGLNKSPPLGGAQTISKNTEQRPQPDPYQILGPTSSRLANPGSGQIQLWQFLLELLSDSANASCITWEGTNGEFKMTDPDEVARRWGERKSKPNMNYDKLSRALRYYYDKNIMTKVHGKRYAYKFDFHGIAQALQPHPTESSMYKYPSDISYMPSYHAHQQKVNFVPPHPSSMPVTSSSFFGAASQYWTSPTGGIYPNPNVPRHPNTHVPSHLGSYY
# Method in brief: (§1)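 Yeast served to express human transcription factors as GST fusions, which were then captured on glutathione beads and labelled with DNA barcodes. Pooled with a tag-only sample, they were incubated with 200 nmole of a 16-mer random double-stranded DNA library for 30 min at room temperature in Tris/NaCl/DTT/glycerol buffer, washed, crosslinked with 0.1% formaldehyde, ligated by proximity, amplified by PCR and sequenced. Dividing each hexamer's read frequency for a factor by its frequency for the tag-only sample gives the binding signal.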
# [2] = biological target: T2, ELK1 (Homo sapiens, UniProt P19419 1-428); conditions: protein: recombinant; tags: N-terminal GST; dsDNA, one strand shown
# T2 sequence: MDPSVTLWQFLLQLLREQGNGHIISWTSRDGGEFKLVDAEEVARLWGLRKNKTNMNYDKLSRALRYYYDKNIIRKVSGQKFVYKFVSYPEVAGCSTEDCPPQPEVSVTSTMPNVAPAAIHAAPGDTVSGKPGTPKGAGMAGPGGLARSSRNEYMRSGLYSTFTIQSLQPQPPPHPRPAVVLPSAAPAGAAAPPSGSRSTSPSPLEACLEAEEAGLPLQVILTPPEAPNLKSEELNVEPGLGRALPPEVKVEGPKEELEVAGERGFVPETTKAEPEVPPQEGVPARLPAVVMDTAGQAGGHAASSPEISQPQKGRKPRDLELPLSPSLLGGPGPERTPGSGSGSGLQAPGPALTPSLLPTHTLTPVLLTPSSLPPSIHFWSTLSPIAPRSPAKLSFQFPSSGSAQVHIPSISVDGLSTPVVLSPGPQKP
# Method in brief: as §1
# [3] = biological target: T3, GABPA (Homo sapiens, UniProt Q06546 1-454); conditions: protein: recombinant; tags: N-terminal GST; dsDNA, one strand shown
# T3 sequence: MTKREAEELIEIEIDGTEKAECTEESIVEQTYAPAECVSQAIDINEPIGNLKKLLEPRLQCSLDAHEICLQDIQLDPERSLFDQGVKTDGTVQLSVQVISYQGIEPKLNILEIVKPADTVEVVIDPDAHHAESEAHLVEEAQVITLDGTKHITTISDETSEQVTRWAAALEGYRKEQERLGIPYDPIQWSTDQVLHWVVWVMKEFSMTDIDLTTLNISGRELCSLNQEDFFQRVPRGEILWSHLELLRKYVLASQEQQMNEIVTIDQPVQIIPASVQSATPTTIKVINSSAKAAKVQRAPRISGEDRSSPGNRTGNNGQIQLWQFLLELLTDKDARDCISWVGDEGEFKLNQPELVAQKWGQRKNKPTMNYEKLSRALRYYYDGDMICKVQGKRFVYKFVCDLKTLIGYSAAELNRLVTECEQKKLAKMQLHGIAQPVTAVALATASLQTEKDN
# Method in brief: as §1
# [4] = biological target: T4, ERG (Homo sapiens, UniProt P11308 1-479); conditions: protein: recombinant; tags: N-terminal GST; dsDNA, one strand shown
# T4 sequence: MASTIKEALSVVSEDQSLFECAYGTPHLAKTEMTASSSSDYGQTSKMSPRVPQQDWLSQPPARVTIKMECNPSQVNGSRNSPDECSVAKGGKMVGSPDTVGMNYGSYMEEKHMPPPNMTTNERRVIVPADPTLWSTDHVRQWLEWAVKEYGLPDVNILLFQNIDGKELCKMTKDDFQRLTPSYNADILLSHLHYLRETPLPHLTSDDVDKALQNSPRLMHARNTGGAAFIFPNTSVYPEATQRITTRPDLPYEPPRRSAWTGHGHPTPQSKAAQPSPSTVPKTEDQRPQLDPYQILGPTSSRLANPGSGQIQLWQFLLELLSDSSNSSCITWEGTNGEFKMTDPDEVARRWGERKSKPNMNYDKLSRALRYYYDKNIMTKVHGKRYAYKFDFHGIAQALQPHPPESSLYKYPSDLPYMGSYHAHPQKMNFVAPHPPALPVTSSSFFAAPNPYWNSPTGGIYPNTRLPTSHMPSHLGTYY
# Method in brief: as §1
# [5] = biological target: ELF1 (Homo sapiens, UniProt P32519 1-619); conditions: protein: recombinant; tags: N-terminal GST; dsDNA, one strand shown
# Chain of ELF1 (P32519 whole entry): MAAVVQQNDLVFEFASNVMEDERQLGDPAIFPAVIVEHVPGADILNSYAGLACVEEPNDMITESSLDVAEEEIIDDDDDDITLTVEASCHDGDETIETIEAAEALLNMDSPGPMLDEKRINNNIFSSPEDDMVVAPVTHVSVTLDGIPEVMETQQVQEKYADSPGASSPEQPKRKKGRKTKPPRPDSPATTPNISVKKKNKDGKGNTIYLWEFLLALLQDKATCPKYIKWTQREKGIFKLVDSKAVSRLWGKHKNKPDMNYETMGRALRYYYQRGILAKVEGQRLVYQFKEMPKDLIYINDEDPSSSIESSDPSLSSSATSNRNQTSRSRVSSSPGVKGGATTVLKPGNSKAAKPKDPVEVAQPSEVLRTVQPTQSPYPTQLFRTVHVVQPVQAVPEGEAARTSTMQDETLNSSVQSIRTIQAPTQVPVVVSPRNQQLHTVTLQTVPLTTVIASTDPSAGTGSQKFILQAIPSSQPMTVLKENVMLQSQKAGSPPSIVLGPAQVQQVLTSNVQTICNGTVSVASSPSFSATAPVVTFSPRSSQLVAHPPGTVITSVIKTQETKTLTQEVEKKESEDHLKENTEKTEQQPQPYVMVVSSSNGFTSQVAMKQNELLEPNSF
# Method in brief: as §1
# [6] = biological target: T5, EHF (Homo sapiens, UniProt Q9NZC4 1-300); conditions: protein: recombinant; tags: N-terminal GST; dsDNA, one strand shown
# T5 sequence: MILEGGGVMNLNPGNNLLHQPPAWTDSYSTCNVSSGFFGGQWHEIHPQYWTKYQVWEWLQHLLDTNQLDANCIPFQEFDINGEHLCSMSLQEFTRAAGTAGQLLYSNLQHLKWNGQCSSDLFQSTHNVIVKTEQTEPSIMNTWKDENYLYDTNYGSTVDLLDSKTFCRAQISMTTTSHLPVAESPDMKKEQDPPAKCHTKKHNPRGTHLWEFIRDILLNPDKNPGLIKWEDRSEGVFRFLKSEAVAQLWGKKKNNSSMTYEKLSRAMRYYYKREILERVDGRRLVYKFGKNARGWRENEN
# Method in brief: as §1
# [7] = biological target: SPI1 (Homo sapiens, UniProt P17947 1-270); conditions: protein: recombinant; tags: N-terminal GST; dsDNA, one strand shown
# Method in brief: as §1
# [8] = biological target: SPIB (Homo sapiens, UniProt Q01892 1-262); conditions: protein: recombinant; tags: N-terminal GST; dsDNA, one strand shown
# Chain of SPIB (Q01892 whole entry): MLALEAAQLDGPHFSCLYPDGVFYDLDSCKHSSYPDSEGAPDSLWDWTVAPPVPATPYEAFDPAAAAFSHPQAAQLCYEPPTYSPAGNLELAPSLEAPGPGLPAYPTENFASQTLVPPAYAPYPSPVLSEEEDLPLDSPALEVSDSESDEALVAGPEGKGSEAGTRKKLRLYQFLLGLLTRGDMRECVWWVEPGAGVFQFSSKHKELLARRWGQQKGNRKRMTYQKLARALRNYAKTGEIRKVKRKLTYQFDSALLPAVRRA
# Method in brief: as §1
# [9] = biological target: T6, ELK3 (Homo sapiens, UniProt P41970 1-407); conditions: protein: recombinant; tags: N-terminal GST; dsDNA, one strand shown
# T6 sequence: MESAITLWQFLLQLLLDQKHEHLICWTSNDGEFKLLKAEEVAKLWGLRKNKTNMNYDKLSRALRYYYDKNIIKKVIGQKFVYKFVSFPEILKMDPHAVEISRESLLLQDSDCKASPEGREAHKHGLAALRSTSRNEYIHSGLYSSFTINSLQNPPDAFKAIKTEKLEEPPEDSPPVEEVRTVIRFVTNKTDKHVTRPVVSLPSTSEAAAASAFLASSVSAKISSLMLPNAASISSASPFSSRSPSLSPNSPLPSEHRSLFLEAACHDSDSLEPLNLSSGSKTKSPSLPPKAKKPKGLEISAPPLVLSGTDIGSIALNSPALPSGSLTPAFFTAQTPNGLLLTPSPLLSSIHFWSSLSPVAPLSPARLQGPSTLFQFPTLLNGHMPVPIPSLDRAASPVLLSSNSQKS
# Method in brief: as §1
# [10] = biological target: T7, FEV (Homo sapiens, UniProt Q99581 1-238); conditions: protein: recombinant; tags: N-terminal GST; dsDNA, one strand shown
# T7 sequence: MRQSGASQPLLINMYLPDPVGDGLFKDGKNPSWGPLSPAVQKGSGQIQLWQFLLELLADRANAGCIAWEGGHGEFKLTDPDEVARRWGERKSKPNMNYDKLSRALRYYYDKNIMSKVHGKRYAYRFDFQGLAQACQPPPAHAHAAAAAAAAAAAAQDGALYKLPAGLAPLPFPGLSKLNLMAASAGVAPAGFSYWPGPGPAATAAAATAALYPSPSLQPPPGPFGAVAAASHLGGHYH
# Method in brief: as §1
# [11] = biological target: ETV5 (Homo sapiens, UniProt P41161 1-510); conditions: protein: recombinant; tags: N-terminal GST; dsDNA, one strand shown
# Chain of ETV5 (P41161 whole entry): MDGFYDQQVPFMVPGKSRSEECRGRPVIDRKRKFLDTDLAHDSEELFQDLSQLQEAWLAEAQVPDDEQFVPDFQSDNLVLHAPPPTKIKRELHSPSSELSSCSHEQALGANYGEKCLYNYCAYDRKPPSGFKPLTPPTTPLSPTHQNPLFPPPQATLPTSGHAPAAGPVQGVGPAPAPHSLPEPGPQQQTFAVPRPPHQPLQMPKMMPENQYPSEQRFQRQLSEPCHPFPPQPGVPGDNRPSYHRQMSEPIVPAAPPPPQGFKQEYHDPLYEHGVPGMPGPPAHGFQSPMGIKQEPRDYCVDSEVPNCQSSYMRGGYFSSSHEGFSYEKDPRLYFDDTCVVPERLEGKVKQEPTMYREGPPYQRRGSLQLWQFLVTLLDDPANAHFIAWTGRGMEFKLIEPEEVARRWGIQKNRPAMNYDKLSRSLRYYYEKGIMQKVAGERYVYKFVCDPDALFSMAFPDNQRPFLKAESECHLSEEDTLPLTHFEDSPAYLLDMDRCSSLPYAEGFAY
# Method in brief: as §1
# [12] = biological target: HSF1 (Homo sapiens, UniProt Q00613 1-529); conditions: protein: recombinant; tags: N-terminal GST; chain copies: 3; dsDNA, one strand shown
# Chain of HSF1 (Q00613 whole entry): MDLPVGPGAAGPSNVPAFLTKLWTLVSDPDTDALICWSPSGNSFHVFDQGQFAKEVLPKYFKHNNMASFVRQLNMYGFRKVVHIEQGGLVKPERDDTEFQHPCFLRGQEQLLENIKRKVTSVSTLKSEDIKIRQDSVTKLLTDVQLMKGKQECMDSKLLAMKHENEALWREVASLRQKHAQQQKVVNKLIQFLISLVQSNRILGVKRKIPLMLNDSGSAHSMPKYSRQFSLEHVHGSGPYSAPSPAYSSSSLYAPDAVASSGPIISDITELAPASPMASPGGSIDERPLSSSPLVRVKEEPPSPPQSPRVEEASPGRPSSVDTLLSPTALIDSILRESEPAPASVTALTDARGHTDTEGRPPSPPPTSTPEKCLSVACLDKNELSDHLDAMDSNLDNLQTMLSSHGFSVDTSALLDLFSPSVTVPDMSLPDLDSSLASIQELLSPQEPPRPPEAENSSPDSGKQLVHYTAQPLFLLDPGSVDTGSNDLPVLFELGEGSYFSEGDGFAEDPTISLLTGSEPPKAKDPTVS
# Method in brief: as §1
# [13] = biological target: T8, SPIC (Homo sapiens, UniProt Q8N5J4 1-248); conditions: protein: recombinant; tags: N-terminal GST; dsDNA, one strand shown
# T8 sequence: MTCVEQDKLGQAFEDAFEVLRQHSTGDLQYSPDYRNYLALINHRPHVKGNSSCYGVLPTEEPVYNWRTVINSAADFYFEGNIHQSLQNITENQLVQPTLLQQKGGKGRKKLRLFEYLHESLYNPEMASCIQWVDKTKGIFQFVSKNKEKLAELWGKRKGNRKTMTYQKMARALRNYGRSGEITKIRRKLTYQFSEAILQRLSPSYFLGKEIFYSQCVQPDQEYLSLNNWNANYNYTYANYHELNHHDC
# Method in brief: as §1
# [14] = biological target: ELF4 (Homo sapiens, UniProt Q99607 1-663); conditions: protein: recombinant; tags: N-terminal GST; dsDNA, one strand shown
# Chain of ELF4 (Q99607 whole entry): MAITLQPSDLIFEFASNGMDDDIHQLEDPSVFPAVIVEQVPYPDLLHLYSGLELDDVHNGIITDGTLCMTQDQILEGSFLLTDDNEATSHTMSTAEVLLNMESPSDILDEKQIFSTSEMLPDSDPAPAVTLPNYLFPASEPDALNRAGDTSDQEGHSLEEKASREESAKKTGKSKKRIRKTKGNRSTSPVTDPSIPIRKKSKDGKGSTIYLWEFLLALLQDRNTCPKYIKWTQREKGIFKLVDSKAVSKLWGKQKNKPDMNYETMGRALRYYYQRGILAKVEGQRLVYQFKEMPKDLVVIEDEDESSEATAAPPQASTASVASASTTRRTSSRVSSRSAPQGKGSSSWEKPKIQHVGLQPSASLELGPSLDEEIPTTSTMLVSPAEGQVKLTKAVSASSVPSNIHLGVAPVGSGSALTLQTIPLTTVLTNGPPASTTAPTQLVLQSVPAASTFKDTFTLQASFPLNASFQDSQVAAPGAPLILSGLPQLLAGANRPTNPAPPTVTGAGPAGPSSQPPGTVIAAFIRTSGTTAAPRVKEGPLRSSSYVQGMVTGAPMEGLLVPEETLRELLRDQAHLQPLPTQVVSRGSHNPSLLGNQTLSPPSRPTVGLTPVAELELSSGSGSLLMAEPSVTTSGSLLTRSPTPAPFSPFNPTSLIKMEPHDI
# Method in brief: as §1
# [15] = biological target: T9, ELK4 (Homo sapiens, UniProt P28324-2 1-405); conditions: protein: recombinant; tags: N-terminal GST; dsDNA, one strand shown
# T9 sequence: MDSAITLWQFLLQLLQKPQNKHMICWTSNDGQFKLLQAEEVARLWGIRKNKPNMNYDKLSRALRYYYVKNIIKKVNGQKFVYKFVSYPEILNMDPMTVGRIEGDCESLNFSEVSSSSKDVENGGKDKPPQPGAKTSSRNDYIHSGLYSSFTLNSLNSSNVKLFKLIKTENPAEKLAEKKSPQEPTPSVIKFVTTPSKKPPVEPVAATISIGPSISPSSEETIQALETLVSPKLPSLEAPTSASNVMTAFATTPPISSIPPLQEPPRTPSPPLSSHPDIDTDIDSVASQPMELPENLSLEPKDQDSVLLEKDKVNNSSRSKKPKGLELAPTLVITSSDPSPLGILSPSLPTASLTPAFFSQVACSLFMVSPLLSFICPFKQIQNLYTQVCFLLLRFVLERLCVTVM
# Method in brief: as §1
# [16] = biological target: T10, ETV2 (Homo sapiens, UniProt O00321 1-342); conditions: protein: recombinant; tags: N-terminal GST; dsDNA, one strand shown
# T10 sequence: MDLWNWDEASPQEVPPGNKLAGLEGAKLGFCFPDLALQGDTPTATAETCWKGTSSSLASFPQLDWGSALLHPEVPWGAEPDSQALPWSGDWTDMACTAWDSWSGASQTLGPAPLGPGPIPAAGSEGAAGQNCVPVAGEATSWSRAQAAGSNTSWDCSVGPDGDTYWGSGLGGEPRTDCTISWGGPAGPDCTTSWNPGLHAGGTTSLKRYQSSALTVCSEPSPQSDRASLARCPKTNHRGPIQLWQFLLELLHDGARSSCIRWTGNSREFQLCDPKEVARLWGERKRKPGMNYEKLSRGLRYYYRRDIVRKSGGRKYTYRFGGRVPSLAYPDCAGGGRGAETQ
# Method in brief: as §1
# [17] = biological target: T11, ELF3 (Homo sapiens, UniProt P78545 1-371); conditions: protein: recombinant; tags: N-terminal GST; dsDNA, one strand shown
# T11 sequence: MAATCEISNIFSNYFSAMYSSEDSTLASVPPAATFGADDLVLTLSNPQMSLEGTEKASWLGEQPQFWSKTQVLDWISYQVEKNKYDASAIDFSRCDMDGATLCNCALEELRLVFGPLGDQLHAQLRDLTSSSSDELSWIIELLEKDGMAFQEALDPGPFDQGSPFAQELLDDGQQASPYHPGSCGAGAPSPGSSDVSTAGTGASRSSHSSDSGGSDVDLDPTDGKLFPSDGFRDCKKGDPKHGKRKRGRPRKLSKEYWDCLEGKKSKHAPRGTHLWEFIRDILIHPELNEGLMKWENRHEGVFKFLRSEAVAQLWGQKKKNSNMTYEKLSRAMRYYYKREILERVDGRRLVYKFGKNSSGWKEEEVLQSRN
# Method in brief: as §1
# [18] = biological target: CRX (Homo sapiens, UniProt O43186 1-299); conditions: protein: recombinant; tags: N-terminal GST; dsDNA, one strand shown
# Chain of CRX (O43186 whole entry): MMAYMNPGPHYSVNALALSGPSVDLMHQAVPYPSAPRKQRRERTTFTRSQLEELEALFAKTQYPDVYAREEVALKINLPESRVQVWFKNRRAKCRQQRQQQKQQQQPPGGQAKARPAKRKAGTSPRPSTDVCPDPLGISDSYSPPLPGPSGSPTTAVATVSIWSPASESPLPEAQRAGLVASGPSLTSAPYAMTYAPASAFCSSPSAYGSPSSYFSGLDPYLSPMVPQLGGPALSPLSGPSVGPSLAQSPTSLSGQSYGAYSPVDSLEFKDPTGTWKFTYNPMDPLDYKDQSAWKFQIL
# Method in brief: as §1
# [19] = biological target: ETV1 (Homo sapiens, UniProt P50549 1-477); conditions: protein: recombinant; tags: N-terminal GST; dsDNA, one strand shown
# Chain of ETV1 (P50549 whole entry): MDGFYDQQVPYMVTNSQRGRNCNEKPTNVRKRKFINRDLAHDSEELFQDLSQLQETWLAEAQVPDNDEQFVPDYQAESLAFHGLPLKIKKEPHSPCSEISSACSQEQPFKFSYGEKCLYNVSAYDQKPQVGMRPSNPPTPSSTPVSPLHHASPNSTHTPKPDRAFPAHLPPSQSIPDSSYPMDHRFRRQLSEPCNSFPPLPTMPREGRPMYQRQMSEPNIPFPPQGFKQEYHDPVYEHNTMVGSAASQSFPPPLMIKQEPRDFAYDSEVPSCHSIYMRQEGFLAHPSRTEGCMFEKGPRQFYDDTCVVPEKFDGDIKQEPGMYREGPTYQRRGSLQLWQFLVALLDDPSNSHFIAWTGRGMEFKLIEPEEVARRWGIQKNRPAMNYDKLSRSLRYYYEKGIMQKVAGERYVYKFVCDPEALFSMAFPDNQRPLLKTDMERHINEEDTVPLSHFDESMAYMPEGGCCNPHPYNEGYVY
# Method in brief: as §1
sequence,measurement,setting,value
TCTATT,binding signal,[1],"1.33 fold enrichment (6-mer frequency, TF over GST control)"
same,binding signal,[2],"1.3 fold enrichment (6-mer frequency, TF over GST control)"
same,binding signal,[3],"1.18 fold enrichment (6-mer frequency, TF over GST control)"
same,binding signal,[4],"1.25 fold enrichment (6-mer frequency, TF over GST control)"
same,binding signal,[5],"1.29 fold enrichment (6-mer frequency, TF over GST control)"
same,binding signal,[6],"1.28 fold enrichment (6-mer frequency, TF over GST control)"
same,binding signal,[7],"1.28 fold enrichment (6-mer frequency, TF over GST control)"
same,binding signal,[8],"1.28 fold enrichment (6-mer frequency, TF over GST control)"
same,binding signal,[9],"1.18 fold enrichment (6-mer frequency, TF over GST control)"
same,binding signal,[10],"1.22 fold enrichment (6-mer frequency, TF over GST control)"
same,binding signal,[11],"1.3 fold enrichment (6-mer frequency, TF over GST control)"
same,binding signal,[12],"1.43 fold enrichment (6-mer frequency, TF over GST control)"
same,binding signal,[13],"1.57 fold enrichment (6-mer frequency, TF over GST control)"
same,binding signal,[14],"1.27 fold enrichment (6-mer frequency, TF over GST control)"
same,binding signal,[15],"1.25 fold enrichment (6-mer frequency, TF over GST control)"
same,binding signal,[16],"1.16 fold enrichment (6-mer frequency, TF over GST control)"
same,binding signal,[17],"1.35 fold enrichment (6-mer frequency, TF over GST control)"
same,binding signal,[18],"1.37 fold enrichment (6-mer frequency, TF over GST control)"
same,binding signal,[19],"1.25 fold enrichment (6-mer frequency, TF over GST control)"
